D2 PAM-1: potentiates the human D2 dopamine receptor allosterically | P14416 | DiscoveRx D2 beta-arrestin cells, luminescence, 90 min; 100% = 57 uM dopamine signal | potentiation, % (test concentration not listed) | 0.23% of 360,000 active; in the data active = potentiation above about 50%; inconclusive = mostly about 30% to 49%
Target sequence (P14416 whole entry, looked up): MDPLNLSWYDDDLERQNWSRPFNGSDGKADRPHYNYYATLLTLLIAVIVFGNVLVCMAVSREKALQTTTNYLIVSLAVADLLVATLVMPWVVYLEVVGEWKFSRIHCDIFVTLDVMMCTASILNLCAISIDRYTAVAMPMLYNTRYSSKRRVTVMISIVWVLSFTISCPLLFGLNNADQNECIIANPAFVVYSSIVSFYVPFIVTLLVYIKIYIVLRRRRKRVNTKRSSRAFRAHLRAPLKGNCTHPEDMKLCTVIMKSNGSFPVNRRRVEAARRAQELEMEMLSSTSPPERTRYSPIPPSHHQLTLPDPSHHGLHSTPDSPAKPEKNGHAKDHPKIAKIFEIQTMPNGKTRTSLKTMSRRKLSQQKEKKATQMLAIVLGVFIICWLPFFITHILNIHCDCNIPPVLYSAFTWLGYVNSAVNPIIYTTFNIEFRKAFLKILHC
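D2 cells co-treated with compound plus 50 nM dopamine (EC20) for 90 min at 37 deg C to detect potentiation. Beta-arrestin recruitment was read as enzyme-fragment luminescence after 1 h at ambient temperature. Full response was set by 57 uM dopamine.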
D2 PAM-2: positive allosteric modulators of human D2 dopamine receptor; P14416; potentiation, % at 10 µM; HEK293 T-REx D2, calcium flux, EC20 dopamine potentiation; 0.34% of 340,000 active;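 active = potentiation over 3 SD above the plate norm, cut at about 30% in these data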; note: 0% is about no effect
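Potentiation of an EC20 dopamine calcium response is measured in a force-coupled, tetracycline-inducible Hek293 Trex D2 line. Compound-only kinetic reads over 180 s flag agonists before dopamine addition.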
D2 ag-1: activates the human D2 dopamine receptor; HEK293 T-REx D2 cells, calcium flux agonist mode; activation, % at 2 µM; 0.53% of 340,000 active; AID 485358; P14416;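 active = activation over 3 SD above normal in the single-dose calcium agonist read, cut at about 30% in these data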; note: 0% is about no effect
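Calcium-flux readout, 1 cycle/sec over 180 s following compound pin transfer, in inducible HEK293 Trex D2 cells (force-coupled); dopamine controls included. Positive calcium responses during this window marked compounds as potential agonists.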
D2 ag-2: agonists of human D2 dopamine receptor (beta-arrestin); P14416; DiscoveRx PathHunter D2 beta-arrestin, luminescence, 90 min; 100% = 57 uM dopamine signal; activation, % (no concentration beside the values); 0.084% of 360,000 active; in the data active = activation above about 40%; inconclusive = between about 15% and that limit
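DiscoveRx PathHunter D2 beta-arrestin cells (2,100/well) attached overnight, then compound-stimulated 90 min at 37 C in HBSS/10 mM HEPES/0.1% Tween-20 buffer; beta-galactosidase complementation read by luminescence after 1 h at ambient temperature. Dopamine 57 uM final (EC100) as control.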
D2 antagonist: antagonists of human D2 dopamine receptor | P14416 | 2% of 340,000 active | inhibition, % at 10 µM | HEK293 TREx D2 cells, calcium flux, dopamine EC80; in the data active = inhibition above about 30%; inactive = below that, where a call was filed; note: 0% is about no effect
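In this primary screen, negative modulation is detected by tracking calcium flux after an EC80 dopamine challenge in inducible HEK293 T-REx D2 cells preexposed to test compound for 180 s.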
The depositor's hits bear a star; ? = inconclusive; . = not tested or not shown; ! = a repeat was not active. Compounds with a hit are over-represented: about 2.4% of the library has one in this group of screens.

SMILES	D2 PAM-1	D2 PAM-2	D2 ag-1	D2 ag-2	D2 antagonist
CC(Oc1coc(CN2CCN(C(=O)c3ccco3)CC2)cc1=O)c1ccccc1 (stereo not given)	-22	-3	31*	4	-3
Cc1c(C(=O)NCCc2ccc(S(N)(=O)=O)cc2)cccc1[N+](=O)[O-]	-2	22	1	0	-5
Cc1cc(C)c2ccc(C)[n+]([O-])c2c1O	-14	1	0	1	37*
CN(C)S(=O)(=O)c1cc(NC(=O)Cn2ccsc2=N)ccc1Cl	30	-17	0	0	-13
CCc1nc2ccc(C(=O)NCCc3ccc(OC)c(OC)c3)cc2nc1CC	8	3	0	4	-1
CSc1cccc(NC(=O)CCCNC(=O)c2ccc(Cl)cc2)c1	-14	-23	-1	-2	45*
CC(C)C(NC(=O)CN(c1cccc(F)c1)S(C)(=O)=O)C(C)C	1	20	0	-3	39*
Cc1ccc2nc(NC(=O)C3CCN(S(=O)(=O)c4cc([N+](=O)[O-])ccc4Cl)CC3)sc2c1	59*	13	2	?	-4
N/C(=N\OC(=O)c1ccc(OCC(F)(F)F)nc1)c1ccc(Cl)cc1	53*	4	0	?	30*
CCn1cc(C(=O)N2CCOCC2)c(=O)c2cc(S(=O)(=O)N(C)C3CCCCC3)ccc21	-2	32*	-1	-3	0
N/C(=N\OC(=O)c1cc(Cl)ccc1Cl)c1cccnc1	73*	5	.	?	.
COCCNC(=O)C1CCC(CNS(=O)(=O)c2ccc3c(c2)CC(C)N3C(C)=O)CC1 (stereo not given)	.	-6	1	.	.
CCOC(=O)c1ccc(-c2ccc3[nH]c4ccccc4c(=O)c3c2)cc1F	-1	9	0	-2	31*
CN(C)c1ccc(CNn2cnnc2SCc2ccc(F)cc2)cc1	-2	38*	-1	1	-3
CCOC(=O)c1c(C)[nH]c(C)c1C(=O)COC(=O)c1ccc(O)cc1	-3	12	4	0	-7
COc1ccccc1N1CCN(CC(=O)Nc2ccc(Cl)c(C(F)(F)F)c2)CC1	-19	-30	1	3	81*
O=C(NC12CC3CC(CC(C3)C1)C2)N1CCN(c2ccccn2)CC1	-8	-2	36*	1	31*
O=C1C2CCCCN2C(=O)N1CCCCN1CCN(c2cccc(Br)c2)CC1 (stereo not given)	-1	-26	40*	-1	87*
OCCN1CCN(c2ncnc3nc[nH]c23)CC1	-3	-9	1	-2	34*
CC1Cn2c(C(=O)NCc3ccccc3Cl)cc3cccc(c32)S1 (stereo not given)	.	6	1	.	.
COc1ccccc1N1CCN(c2csc3ccc(Cl)cc3c2=O)CC1	.	-20	.	.	.
O=C(NCCc1ccccc1)c1ccc(Nc2nc3ccccc3n3nnnc23)cc1	.	3	1	.	.
Cc1ccc(C)c(N2N=C(C(=O)Nc3ccc(N4CCOCC4)cc3)CCC2=O)c1	-11	0	0	-3	35*
CCn1c2ccccc2c2cc(NC(=O)c3cccc([N+](=O)[O-])c3)ccc21	-2	-12	1	1	42*
Cn1c(CN2CCCCC2)nc2cc(NS(=O)(=O)c3ccc(F)cc3)ccc21	-3	-19	0	-6	74*
SMILES	D2 PAM-1	D2 PAM-2	D2 ag-1	D2 ag-2	D2 antagonist
O=C(c1c[nH]c2ccccc12)N1CCOCC1	-8	8	2	-6	-10
Cc1cc(NC(=O)CSCC(=O)Nc2cc(C(F)(F)F)ccc2N2CCCC2)no1	-19	4	0	-6	-3
Cc1nnc(NC(=O)CCC2CCCCC2)s1	-4	.	.	-3	.
COc1ccc([N+](=O)[O-])cc1NC(=O)CCCOc1ccccc1	-19	-35	0	-3	2
Cc1ccc(S(=O)(=O)NCC(=O)Nc2cccc([N+](=O)[O-])c2)cc1	-9	5	-1	1	-12
COc1cccc(/C=N/NC(=O)CNC(=O)/C=C\c2ccccc2)c1O	2	-16	0	3	54*
Cc1ccc(CCN=c2c([N+](=O)[O-])nn(-c3ccccc3)n2O)cc1	67*	-4	1	?	6
CCc1nn2c(=O)cc(COC(=O)c3ccccc3)nc2s1	.	-8	0	.	.
Cc1ccccc1CNC(=O)C1CCCN(c2nnc(-n3c(C)ccc3C)s2)C1 (stereo not given)	.	6	0	.	.
CCC(C)NC(=O)c1ccc2c(c1)N(Cc1ccccc1)C(=O)c1ccccc1S2(=O)=O (stereo not given)	.	1	1	.	.
CN(C)c1ccc(C(c2ccc(N(C)C)cc2)C(O)c2ccccc2)cc1 (stereo not given)	-4	.	.	2	.
Cc1ccc(CNC(=O)Cn2ccn(-c3ccc(F)cc3)c(=O)c2=O)cc1	.	5	0	.	.
O=c1c2ccccc2n2nnnc2n1-c1ccccc1	-8	32*	1	-2	13
Cc1cc(NC(=O)c2ccc(Cn3cc([N+](=O)[O-])cn3)o2)no1	-5	.	.	-1	.
Cc1ccc(C)c(N2CCN(C(=O)Cn3nc(Cc4cccnc4)c4ccccc4c3=O)CC2)c1	.	5	-1	.	.
Cn1c(=O)n(C)c2cc(CNCc3ccc(F)cc3)ccc21	.	-18	1	.	.
CCN1CCN(Cc2nc3cc(NC(=O)c4ccccc4[N+](=O)[O-])ccc3n2CC)CC1	.	11	1	.	.
COc1ccccc1N1CCN(C(=O)C2CCN(C(=O)c3ccccc3Cl)CC2)CC1	10	0	1	-1	4
COc1ccccc1C1NC(=O)NC(C)=C1C(=O)OCc1ccccc1 (stereo not given)	-2	6	1	8	6
CN1CCN(CC/C=C2/c3ccccc3Sc3ccc(S(=O)(=O)N(C)C)cc32)CC1	-35	-23	1	-3	80*
CCOc1ccc(/C=N/Nc2nc(=O)[nH]nc2C)cc1OC	-3	44*	0	-2	-16
O=[N+]([O-])c1ccccc1S(=O)(=O)N(CC(O)CN1CCCCC1)c1ccccc1 (stereo not given)	-8	-8	0	-4	8
CCOc1ccc(-c2nnc3n2N=C(c2ccc(OC)cc2)CS3)cc1	-2	9	1	1	19
Nc1c2c(nc3ccc(Br)cc13)N(C1CCCCC1)CC2	.	-21	0	.	74*
CC(C)c1ccc(OCC(=O)Nc2c(Cl)ccc3nsnc23)cc1	.	-4	0	.	.
